TDP43 rescue – inhibitors of TDP-43 toxicity in yeast. TDP-43 expressing yeast growth rescue, BacTiter-Glo, 24 h. actives 1.8% (n = 410,000). Potency, µM (doses to about 46.1 µM), hits mostly activators. AID 652104; also: nearly all actives have a fitted effect of over 50% in size
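Readout is BacTiter-Glo luminescence of cell growth, so inhibitors register as activators. TDP-43-expressing yeast at OD600=0.02 in galactose medium, after raffinose pregrowth to mid-log, were incubated with compound for 24 hr at 30 deg C.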
Abeta yeast res – A-beta toxicity reversal in yeast; Potency, µM (series often up to 46.1 µM), most hits filed as activators; actives 0.063% (n = 410,000); AID 1347071; yeast expressing A-beta42, growth rescue, OD600, 48 h; response scale: 0% DMSO, 100% iron-clioquinol control; also: nearly all actives have a fitted effect of over 55% in size
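Growth rescue measured by 600 nm absorbance after 48 h yeast culture at 30 C with compound. Values normalized between DMSO and an equimolar ferric chloride plus clioquinol control.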
aSyn yeast inh – inhibitors of alpha-synuclein toxicity in yeast; Yeast expressing alpha-synuclein, growth rescue, BacTiter-Glo, 24 h; Potency, µM (titrated, usually from 46.1 µM), most hits filed as activators; actives 0.14% (n = 370,000); AID 652106; also: nearly all actives have a fitted effect of over 65% in size
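Rescue of yeast growth: cells expressing toxic alpha-synuclein, induced in galactose at OD600 0.02, incubated with compound 24 h at 30 C. ATP luminescence quantified growth; inhibitors of toxicity appear as activators.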
FUS yeast rescue – FUS proteinopathy suppression in yeast; S. cerevisiae FUS-expressing, growth rescue, OD600, 24 h; Potency, µM (doses to about 76.6 µM), usual class: activators; actives 0.24% (n = 390,000); also: nearly all actives have a fitted effect of over 55% in size
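Toxicity suppression screen in FUS-yeast. Cells induced with 2% galactose, starting OD 0.005, treated 24hr at 30C with compounds at multiple final concentrations; growth by OD600.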
Large screens that a line does not name were inactive. A selection: hits, their analogues and other compounds. The true share with any hit is near 2.1%. Calls follow the shape of the dose curve; as a rule, active = well fitted curve in the direction sought with a large enough effect; inconclusive = small, poorly fitted or top-dose-only effect, or another doubt; inactive = no such curve, though single readings can be large; an effect the other way counts as inactive or inconclusive.

Cc1nc(Br)c(Br)n1Cc1ccccc1	TDP43 rescue 11µM
CCOc1cccc(NC(=O)C2CC(=O)N(C)C(=Nc3ccc(F)cc3)S2)c1 (stereo unspecified)	TDP43 rescue 25.1µM, Abeta yeast res 15.8µM (no result: aSyn yeast inh)
CCCCc1ccc(NC(=O)CC(C)=O)cc1	none
COc1ccc(F)cc1-c1cc(C(=O)Nc2ccc(C)c(NS(C)(=O)=O)c2)[nH]n1	none
Cc1csc(NC(=O)CSc2ccc3nnc(CCNS(=O)(=O)c4ccccc4)n3n2)n1	none (no result: FUS yeast rescue)
Cn1cnc([N+](=O)[O-])c1S(=O)(=O)Nc1ccccc1	FUS yeast rescue inconclusive
COc1ccccc1Cc1c(-c2ccc(Cl)cc2)nc2c(C)cc(Br)cn12	TDP43 rescue 25.1µM, FUS yeast rescue inconclusive
CN(Cc1ccccc1F)C(=O)c1ccc(NS(=O)(=O)c2ccc3[nH]c(=O)[nH]c3c2)cc1	none (no result: FUS yeast rescue)
Cc1ccc(OCCOC(=O)C2CCN(S(=O)(=O)c3ccc(C)c(C)c3)CC2)cc1	none
C=CCc1cccc(/C=N/NC(=O)c2ccccc2OC)c1O	TDP43 rescue 15.8µM
Cc1ccc(C)c(OCCC(=O)OCC(=O)N2CCN(S(=O)(=O)c3ccc(Cl)cc3)CC2)c1	TDP43 rescue inconclusive
CC(C)CC(COCc1ccc(Cl)cc1)N1CCN(C(=O)c2cccc(C(F)(F)F)c2)CCC1=O (stereo unspecified)	FUS yeast rescue 32µM
O=C(Nc1cc(Cl)cc(Cl)c1)c1ccc(F)c(S(=O)(=O)N2CCCC2)c1	TDP43 rescue 18µM (no result: aSyn yeast inh)
CC[C@H]1C(c2ccc(F)cc2)=NN(c2ccccc2)[C@@H]1CO	TDP43 rescue 11.2µM, Abeta yeast res inconclusive
COc1cccc(CCNC(=O)c2cnc3sc(N4CCOCC4)nn3c2=O)c1	none (no result: aSyn yeast inh)
Cc1ccccc1-c1nnc2c3ccccc3c(C)nn12	none
COc1ccc2c(c1)CC/C(=C/c1ccco1)C2=O	TDP43 rescue 14.1µM
COc1ccc([N+](=O)[O-])cc1NCc1cccc([N+](=O)[O-])c1	TDP43 rescue 11.2µM
COc1ccc(-c2csc3ncnc(N4CCN(c5cccc(OC)c5)CC4)c23)cc1	TDP43 rescue 11µM (no result: FUS yeast rescue)
CCOc1ccccc1COC(=O)c1cccc(-n2cnnn2)c1	TDP43 rescue 17.8µM
CCC(C)C(Nc1ncnc2scc(-c3ccccc3)c12)C(=O)O (stereo unspecified)	none
CC(C)(C)c1csc(NC(=O)c2cccnc2)n1	none
CC12CCC(C(=O)N(CSC(=S)N/N=C\c3ccccc3O)C1=O)C2(C)C (stereo unspecified)	TDP43 rescue 25µM, Abeta yeast res inconclusive, aSyn yeast inh inconclusive
CC1CCN(C(=O)CSc2ccc(-c3cccc([N+](=O)[O-])c3)nn2)CC1	TDP43 rescue inconclusive
CC(C)CS(=O)(=O)c1oc(-c2ccc(F)cc2)nc1S(=O)(=O)c1ccccc1	TDP43 rescue 20µM (no result: aSyn yeast inh)
Cc1ccc(-c2csc(N/N=C/c3ccco3)n2)cc1	FUS yeast rescue inconclusive
CCCCCCCCN1C(=O)[C@H](CC(=O)NCCCN2CCCC2=O)C[C@@]2(C(=O)OCC)CCCC=C12	FUS yeast rescue inconclusive
COC(=O)c1ccc(N/C(=N/S(=O)(=O)c2ccccc2)c2ccccc2)cc1	none (no result: FUS yeast rescue)
COc1cccc(OCc2nc3ccccc3n2Cc2ccccc2)c1	TDP43 rescue 22µM, Abeta yeast res inconclusive (no result: aSyn yeast inh)
COc1cccc(CN2c3ccc(Br)cc3C(=O)CS2(=O)=O)c1	TDP43 rescue 15.8µM, FUS yeast rescue inconclusive
Cc1cc(OCC(=O)N(C)Cc2ccccc2)ccc1Cl	TDP43 rescue 11µM
Cc1ccc(-c2nc3cccnc3s2)cc1NS(=O)(=O)c1cccs1	TDP43 rescue 11.2µM
CCOc1ccc(OC(=O)c2cccnc2)cc1	TDP43 rescue 15.8µM
O=C(COC(=O)COc1ccccc1)NC12CC3CC(CC(C3)C1)C2	none
Cn1ccc2c(-c3ccc(F)cc3)cc3c(c21)C1CCC3C1 (stereo unspecified)	none
CC(C)[C@H](N)C(=O)N[C@H]1CCC2C3CC=C4C[C@@H](O)CC[C@]4(C)C3CC[C@@]21C (stereo partly specified)	none
COc1ccc(OC)c(NC(=O)CCS(=O)(=O)c2cc3c(cc2C)NC(=O)CO3)c1	none
COc1ccc(S(=O)(=O)NCCc2sc(-c3cccc(F)c3)nc2C)cc1	TDP43 rescue 25µM (no result: aSyn yeast inh)
COc1ccccc1NC(=O)CSC1=Nc2ccccc2C2=NC(CC(=O)NCc3ccc4c(c3)OCO4)C(=O)N12 (stereo unspecified)	FUS yeast rescue inconclusive (no result: aSyn yeast inh)
O=C(NC(=S)NNC(=O)[C@H]1C[C@@H]1c1ccccc1)c1ccc(F)cc1	TDP43 rescue 10µM, Abeta yeast res inconclusive, aSyn yeast inh 3.55µM
CC(C)C1C(=O)N(Cc2cn(CC3CCCCC3)nn2)CCS(=O)(=O)N1Cc1ccc(-c2ccc(F)nc2)cc1 (stereo unspecified)	none
C=CCn1cccc(C(=O)Nc2ccc(Cl)cc2)c1=O	TDP43 rescue 10µM
C=CCc1ccccc1OCC(O)CNC1CCCC1 (stereo unspecified)	none
CC1=Nc2ccccc2N=C(N)C1c1ccccc1 (stereo unspecified)	none (no result: FUS yeast rescue)
O=C(O)c1ccc(NCc2ccncc2)cc1	none
COCCNc1oc(COc2cccc(C)c2)nc1C#N	none
S=C(NCC1(c2ccccc2)CCCC1)Nc1ccccc1	TDP43 rescue inconclusive, Abeta yeast res 5µM
O=C(NC(=S)N1CCN(c2ccc([N+](=O)[O-])cc2Cl)CC1)c1ccco1	none (no result: FUS yeast rescue)
CCNC(=O)C1(C)CCN(C(=O)c2ccc(OC)c(OC)c2)C1 (stereo unspecified)	none
CCc1nc(SCc2cc(Cl)ccc2OC)n[nH]1	TDP43 rescue inconclusive, aSyn yeast inh 15.8µM
COc1ccccc1NC(=O)COC(=O)/C=C/c1cccs1	TDP43 rescue 14.1µM (no result: FUS yeast rescue)
Cc1cc(Nc2cccc(Cl)c2C)n2nc(Cc3ccccc3)nc2n1	TDP43 rescue 22µM (no result: aSyn yeast inh)
CCOc1ccccc1C(=O)Nc1cccc(-c2ccc(N3CCOCC3)nn2)c1	TDP43 rescue 16µM, Abeta yeast res inconclusive
CC1CCCC(NC(=O)COc2ncnc3ccccc23)C1C (stereo unspecified)	none (no result: FUS yeast rescue)
Oc1ccc(-c2csc(-c3cccnc3)n2)c(O)c1	none
Cc1ccccc1CN1CCc2c(OCC(=O)N3CCCc4ccccc43)cccc2C1=O	TDP43 rescue 13µM
Cc1ccc2nc(-c3cccc(N)c3)oc2c1	none
CCC(C)C(NC(=O)c1ccccc1NC(=O)c1ccccc1)C(=O)N1CCOCC1 (stereo unspecified)	none
COC(=O)[C@@H]1[C@H]2C[C@H]3c4[nH]c5ccccc5c4CCN3C[C@@H]2CC[C@@H]1O	none
Cc1nc2c(-c3ccc(F)cc3)cnn2c(N)c1-c1ccccc1	TDP43 rescue 12.6µM
Cc1ccc(S(=O)(=O)N2CCN(C(=O)COC(=O)CCOc3cc(C)ccc3C)CC2)c(C)c1	Abeta yeast res inconclusive (no result: FUS yeast rescue)
O=C1NN=C(c2ccc(Cl)cc2)CC1c1c[nH]c2ccccc12 (stereo unspecified)	none
Nc1c(Cl)cnc(C(Cl)(Cl)Cl)c1Cl	TDP43 rescue 12.6µM
S=C(NCCSCc1c(Cl)cccc1Cl)Nc1ccccc1	TDP43 rescue 10µM
O=C(COC(=O)C1CCN(S(=O)(=O)c2ccc3c(c2)OCCO3)CC1)Nc1ccc(C(F)(F)F)cc1	none (no result: FUS yeast rescue)
CC1CCC/C(=N\NC(=O)COc2ccc(Cl)cc2Cl)C1 (stereo unspecified)	none (no result: FUS yeast rescue)
O=C1N/C(=N/N=C/c2ccc(F)cc2)SC1c1ccccc1 (stereo unspecified)	none

Assay outcomes as filed in PubChem BioAssay.
